# Only some compounds are listed: those with a hit (about 3.6% of all), similar ones and a draw of the others.
# mHTT CaM bind: disrupts binding of mutant huntingtin to calmodulin; P42858; AlphaScreen His-mHTT/GST-CaM binding, luminescence; AID 1671202; 190,000 compounds, 3.6% hits; inhibition, % at 15 µM;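 note: 0% = both proteins with DMSO and 100% = one protein alone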
# Target sequence (P42858 whole entry, looked up, stated change not applied): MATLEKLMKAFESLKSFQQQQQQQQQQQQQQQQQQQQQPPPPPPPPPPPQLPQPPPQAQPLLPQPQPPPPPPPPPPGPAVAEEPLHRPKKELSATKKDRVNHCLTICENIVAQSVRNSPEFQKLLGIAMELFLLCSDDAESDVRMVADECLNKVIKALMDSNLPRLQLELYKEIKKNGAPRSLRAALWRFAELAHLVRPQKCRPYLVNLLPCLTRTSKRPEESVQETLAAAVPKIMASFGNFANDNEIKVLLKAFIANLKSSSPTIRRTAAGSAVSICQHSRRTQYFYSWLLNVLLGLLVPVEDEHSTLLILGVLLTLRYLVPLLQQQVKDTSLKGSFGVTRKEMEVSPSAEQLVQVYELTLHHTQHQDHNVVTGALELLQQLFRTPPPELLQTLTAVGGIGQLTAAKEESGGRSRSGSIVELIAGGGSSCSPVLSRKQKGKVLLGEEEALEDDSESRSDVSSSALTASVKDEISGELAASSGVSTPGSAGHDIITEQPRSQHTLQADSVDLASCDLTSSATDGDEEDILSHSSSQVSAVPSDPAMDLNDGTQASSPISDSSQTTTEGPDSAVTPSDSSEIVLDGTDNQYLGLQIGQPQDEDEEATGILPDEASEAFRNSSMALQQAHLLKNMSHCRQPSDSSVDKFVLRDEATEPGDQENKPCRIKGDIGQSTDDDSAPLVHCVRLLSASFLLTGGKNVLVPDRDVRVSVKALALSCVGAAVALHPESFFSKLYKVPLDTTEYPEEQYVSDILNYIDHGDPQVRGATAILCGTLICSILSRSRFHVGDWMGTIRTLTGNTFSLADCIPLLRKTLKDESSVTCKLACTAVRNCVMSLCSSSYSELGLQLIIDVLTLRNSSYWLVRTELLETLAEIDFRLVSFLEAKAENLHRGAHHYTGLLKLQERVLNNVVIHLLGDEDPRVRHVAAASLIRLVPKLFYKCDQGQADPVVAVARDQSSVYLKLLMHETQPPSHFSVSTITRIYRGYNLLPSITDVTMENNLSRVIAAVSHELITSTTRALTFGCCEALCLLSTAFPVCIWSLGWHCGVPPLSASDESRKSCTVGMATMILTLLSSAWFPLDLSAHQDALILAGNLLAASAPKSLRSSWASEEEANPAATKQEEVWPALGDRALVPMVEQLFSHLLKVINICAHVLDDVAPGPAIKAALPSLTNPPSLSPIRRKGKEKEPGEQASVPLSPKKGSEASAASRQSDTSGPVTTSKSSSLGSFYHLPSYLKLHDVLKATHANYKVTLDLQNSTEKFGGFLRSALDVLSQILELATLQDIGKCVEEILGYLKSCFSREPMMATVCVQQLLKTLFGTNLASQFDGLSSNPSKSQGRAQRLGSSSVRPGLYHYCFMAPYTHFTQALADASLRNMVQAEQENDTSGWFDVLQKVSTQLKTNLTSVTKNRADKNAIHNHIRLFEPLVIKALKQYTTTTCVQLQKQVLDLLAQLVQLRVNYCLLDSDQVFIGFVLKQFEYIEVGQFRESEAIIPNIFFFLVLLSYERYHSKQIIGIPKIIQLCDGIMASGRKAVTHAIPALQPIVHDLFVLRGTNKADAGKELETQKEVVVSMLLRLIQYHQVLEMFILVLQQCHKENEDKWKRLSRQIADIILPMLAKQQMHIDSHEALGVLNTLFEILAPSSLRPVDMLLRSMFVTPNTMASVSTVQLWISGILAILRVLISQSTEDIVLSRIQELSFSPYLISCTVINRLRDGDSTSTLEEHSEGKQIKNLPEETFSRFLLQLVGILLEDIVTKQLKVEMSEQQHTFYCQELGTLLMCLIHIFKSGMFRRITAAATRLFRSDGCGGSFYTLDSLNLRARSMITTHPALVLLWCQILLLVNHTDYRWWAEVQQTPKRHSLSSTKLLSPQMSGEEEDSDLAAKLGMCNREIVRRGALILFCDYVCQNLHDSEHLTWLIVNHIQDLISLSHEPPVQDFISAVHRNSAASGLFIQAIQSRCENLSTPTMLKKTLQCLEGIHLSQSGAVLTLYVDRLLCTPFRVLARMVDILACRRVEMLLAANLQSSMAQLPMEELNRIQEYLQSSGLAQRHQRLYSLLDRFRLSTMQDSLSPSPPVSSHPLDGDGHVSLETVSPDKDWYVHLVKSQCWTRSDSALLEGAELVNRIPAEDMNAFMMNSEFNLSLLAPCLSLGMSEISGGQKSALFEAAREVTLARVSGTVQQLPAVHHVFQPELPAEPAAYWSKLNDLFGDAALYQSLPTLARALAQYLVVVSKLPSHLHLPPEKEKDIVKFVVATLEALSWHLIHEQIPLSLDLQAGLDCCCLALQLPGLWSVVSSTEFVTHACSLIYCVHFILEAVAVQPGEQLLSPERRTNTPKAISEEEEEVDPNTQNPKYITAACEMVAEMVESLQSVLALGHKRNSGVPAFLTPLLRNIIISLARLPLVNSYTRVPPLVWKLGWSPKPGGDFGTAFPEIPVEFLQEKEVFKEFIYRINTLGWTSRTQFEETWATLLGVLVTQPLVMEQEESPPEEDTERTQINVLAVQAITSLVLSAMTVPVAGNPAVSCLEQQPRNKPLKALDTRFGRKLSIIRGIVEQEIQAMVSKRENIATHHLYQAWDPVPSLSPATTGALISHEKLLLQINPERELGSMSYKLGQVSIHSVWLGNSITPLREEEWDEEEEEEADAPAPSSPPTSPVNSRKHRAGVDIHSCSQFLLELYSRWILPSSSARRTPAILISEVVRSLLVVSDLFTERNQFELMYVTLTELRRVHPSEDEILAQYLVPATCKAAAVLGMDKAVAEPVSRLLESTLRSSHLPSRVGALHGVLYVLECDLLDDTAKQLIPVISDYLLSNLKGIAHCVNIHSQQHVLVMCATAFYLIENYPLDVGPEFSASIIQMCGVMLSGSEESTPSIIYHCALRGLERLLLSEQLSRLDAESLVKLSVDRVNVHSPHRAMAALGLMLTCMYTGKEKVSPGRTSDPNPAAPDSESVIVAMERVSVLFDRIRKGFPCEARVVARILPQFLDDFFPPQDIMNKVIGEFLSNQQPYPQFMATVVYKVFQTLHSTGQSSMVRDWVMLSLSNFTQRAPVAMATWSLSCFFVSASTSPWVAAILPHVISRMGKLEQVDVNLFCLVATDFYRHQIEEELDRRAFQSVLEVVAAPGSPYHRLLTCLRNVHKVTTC
# Pf apPOL inh: Pf-apPOL DNA polymerase inhibition; Recombinant Pf-apPOL, molecular beacon fluorescence, 1.5 h; inhibition, % at 10 µM; 210,000 compounds, 0.25% hits
# * hit, by the source's call; i = inactive; . = not tested or not shown; + = active, no number; ! = repeats disagree. Cut-off read from the data, not from the text of the source: active = inhibition above about 50%; inactive = the rest.
SMILES,mHTT CaM bind,Pf apPOL inh
Cc1n[nH]c(C)c1Sc1ccccc1N=Cc1c(C)[nH]n(-c2ccccc2)c1=O,88*,-4
Cc1ccc2ccc(C(Nc3ccccn3)c3ccc(F)cc3)c(O)c2n1 (stereo not drawn),70*,-10
OC(CN1CCN(C/C=C/c2ccccc2)CC1)Cn1c2ccccc2c2ccccc21 (stereo not drawn),100*,2
Cc1ccc(S(=O)(=O)N2CCC(=O)N([C@H](COCc3ccc(Cl)cc3Cl)Cc3ccccc3)CC2)cc1,-10,-4
O=C1C2C3C=CC(C3=C3CCCC3)C2C(=O)N1c1cccc([N+](=O)[O-])c1 (stereo not drawn),4,0
CCN(CC)c1ccc(C(NC(=O)C(C)C)c2ccc3cccnc3c2O)cc1 (stereo not drawn),100*,6
CCc1c(C)sc(NC(=O)C2CC=CCC2C(=O)O)c1C(N)=O (stereo not drawn),3,-1
Cc1ccc(C)c(S(=O)(=O)N=C2C=CC(=O)C(Br)=C2)c1,65*,-2
Cn1c(=O)c([N+](=O)[O-])c(NCc2ccccc2)c2ccccc21,-1,1
CCCn1c(=O)c(N2CCN(C(=O)C3CCC3)CC2)nc2ccccc21,-6,-2
COc1cccc(C2=NC3(CCNCC3)NC(c3cc(Br)ccc3O)C2)c1 (stereo not drawn),14,-7
CCOC(=O)c1ccc(Nc2ncnc3c2nc2n3CCCCC2)cc1,3,-4
NC(=NO)c1cncnc1N,.,6
Cc1ccc(N=Cc2cc([N+](=O)[O-])ccc2O)c(Br)c1,4,-3
Cn1nc(C(=O)NCc2ccc(F)cc2)c2c1CCN(C(=O)c1ccc(F)cc1)C2,-6,-4
O=S(=O)(c1cccc(Br)c1)N1CCc2nc[nH]c2C1,-2,1
Cc1ccc(S(=O)(=O)N2CCCC(C)(C(=O)NCc3ccc(F)cc3)C2)cc1C (stereo not drawn),89*,-1
CCN1CCN(c2ncc3c(n2)CCN(Cc2cccc(C)c2)C3)CC1,79*,-2
Cc1ccccc1C=C1Oc2c(ccc(O)c2CN2CCCC2)C1=O,-4,1
CCC(C)N1CCN(C(=O)C2CCc3nc(N(CC)CC)ncc3C2)CC1 (stereo not drawn),8,0
COc1cc(/C=C2\Sc3ccccc3C2=O)cc(I)c1O,74*,-3
COCCNC(=O)C1CCCc2c1[nH]c1ccccc21 (stereo not drawn),12,2
O=C(Nc1ccc(OC(F)(F)F)cc1)Nc1cc(C(F)(F)F)ccc1N1CCOCC1,.,-9
Cc1ccc2c(c1)oc(=O)n2C1CCN(C(=O)C(Cl)Cl)CC1,0,-5
COc1ccc(SC[C@H](CC(C)C)N2CCN(CCc3ccccc3)CCC2=O)cc1,100*,-5
SMILES,mHTT CaM bind,Pf apPOL inh
COc1ccc(Nc2nc(-c3cccc(NC(C)=O)c3)cs2)cc1,44,3
Cc1[nH]c2ccccc2c1SCCNC(=O)c1cccc(Cl)c1,23,-18
Cc1ccc(C(=O)N2CCCC2COc2ccc(C(=O)NC(C)C)cc2)cc1C (stereo not drawn),3,12
COc1cc(NC(=O)C2CCN(c3nccc4sc(C)cc34)CC2)cc(OC)c1OC,52*,-4
CCCNC(=O)N1CCc2cn(CCOC)c3cccc(c23)C1,-6,-2
O=C(NCC1COC2(CCCCC2)O1)C1c2ccccc2Oc2ccccc21 (stereo not drawn),-14,-6
Cc1ccccc1OCC(=O)N1N=C(c2ccc(Cl)cc2)CC1(O)C(F)(F)F (stereo not drawn),96*,4
COc1cccc2c1Oc1[nH]c(-c3ccc(OC)c(OC)c3OC)nc(=S)c1C2,8,0
O=C1C(Nc2cccc(I)c2)=C(N2CCCC2)C(=O)c2ccccc21,99*,27
O=C(CCC1CCCC1)NCc1ccc2[nH]c3c(c2c1)CCCC3,100*,-15
NC(=O)c1c2c(nc3ccccc13)CCCC2,-1,3
COc1ccc(-c2ncc3c(n2)CCN(C(=O)c2cc(Cl)ccc2F)C3)cc1,1,-7
CCOc1ccccc1CNC(=O)c1ccc2[nH]c3c(c2c1)CN(C(C)=O)CC3,74*,-2
Cc1ccnc(NC(c2cccs2)c2ccc3cccnc3c2O)c1 (stereo not drawn),100*,4
C=CCc1cc(C)ccc1OCCCCn1ccnc1,18,-2
Nc1ccccc1NCCOc1ccccc1,79*,2
CS(=O)(=O)N1CC(C(=O)Nc2ccc(F)cc2)C2(CCCCC2)C1 (stereo not drawn),5,-9
CN1CCCn2nc(C3CCN(C(=O)c4ccc(F)cc4)CC3)cc2C1=O,-4,0
COc1ccc(NC(=O)C2CCN(c3cc(=O)n(C)c(=O)n3C)CC2)cc1OC,39,0
Cn1cc(Cl)c(C=C(C#N)C(N)=O)n1,.,1
COCC(C)NC(=O)c1ccc(C)c(C)c1 (stereo not drawn),1,-4
Cc1cccc(N2CCN(C(=O)c3cn4c(n3)CN(CC(C)C)CC4)CC2)c1C,71*,-8
COc1cccc(-c2noc(C3CCCN3C(=O)Nc3ccc(C)cc3)n2)c1 (stereo not drawn),4,-2
CC(=O)N(C)CC(=O)N1CCN(c2cc(C)nc(Nc3ccc(C)cc3)n2)CC1,2,-16
O=C(COc1ccccc1Cl)Nc1cccc(C(=O)Nc2nccs2)c1,-2,15
SMILES,mHTT CaM bind,Pf apPOL inh
CCOc1ccccc1NC(=O)c1c(NCc2ccncc2)sc2c1CCCC2,53*,-15
O=c1c(N=Cc2cccc([N+](=O)[O-])c2)cc2[nH]c3ccccc3c2n1-c1ccccc1,97*,4
COc1cc(C2C=C(c3cccc(NC(C)=O)c3)Nc3ncnn32)cc(OC)c1OC (stereo not drawn),-3,61*
Cc1ccc(NC(NC(=O)c2cccc([N+](=O)[O-])c2)C(Cl)(Cl)Cl)c(C)c1 (stereo not drawn),62*,-2
O=C(Nc1c2c(nn1-c1ccc(F)cc1)CSC2)c1ccc(Cl)c([N+](=O)[O-])c1,6,-7
Cc1[nH]nc(-c2ccc(O)cc2O)c1Oc1ccc(F)cc1,.,1
Fc1ccc(N2COc3cc4c(cc3C2)OCO4)cc1,9,-6
O=C(C1CCN(CC2CC=CCC2)CC1)N1CCCC1 (stereo not drawn),2,-3
Cn1c2ccc(Br)cc2c2nnc(SCC(=O)N=C3NC(=O)CS3)nc21,23,5
COc1ccc(C(=O)N2CCc3cn(C)c4cccc(c34)C2)c(OC)c1,47,-2
CCN(CC)c1ccc(C2CC(=O)C3=C(C2)Nc2ccccc2NC3c2ccco2)cc1 (stereo not drawn),41,14
O=C(NC1CC1)C1CCCN(c2nc3ccsc3c(=O)n2Cc2ccccc2)C1 (stereo not drawn),-9,-5
CCN(CCNC(=O)c1cc2c(s1)CN(C(C)C)C2)c1cccc(C)c1,34,-2
COc1cccc(C(=O)N2CCN(C(=O)c3ccc(-c4ccccc4)cc3)CC2)c1OC,52*,6
CCCCN1C(=O)CN(C2CCCCC2)C(=O)C1c1ccc(OCCC)c(OC)c1 (stereo not drawn),53*,-10
Cc1ccc(C(=O)COC(=O)c2ccc(O)cc2O)cc1,18,6
C=C1CCN([C@@H](CC(C)C)C(=O)NCc2cc(OC)c(OC)c(OC)c2)S(=O)(=O)c2ccccc21,35,-5
Cc1ccc2[nH]c3c(c2c1)CN(C)CC3,3,-2
O=[N+]([O-])c1ccc(Cl)cc1Sc1nc2ccccc2[nH]1,-3,-6
Brc1ccc2c(c1)C1CC(c3ccco3)=NN1C(c1cccs1)O2 (stereo not drawn),89*,1

# High-throughput results deposited in PubChem by University of Kansas High Throughput Screening Laboratory.
